About 83,000 compounds went through this panel and 20% of them were active in at least one assay; those are over-represented in the sample as a whole.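 Step 1: grow cells in 96-well plates. Step 2: add test compound at a single concentration. Step 3: incubate 48 h. Step 4: record percent growth.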 Values without a mark were called inactive. The source made the active and inactive calls. Rule for the calls: active = growth percent below 10; inactive = the rest.

The source of these data is PubChem BioAssay (NCI).

Holding throughout (assay): NCI-60 one-dose screen, 48 h (100 = growth as untreated, 0 = no growth, -100 = all killed)
Test [1] has as its system HCT-15 colon. The settings on record: 10 µM unless noted.
Test [2] deals with HT29 colon. The settings on record: 10 µM unless noted.
The subject of test [3] is SNB-75 CNS. The settings on record: 10 µM unless noted.
The test system of test [4] is SNB-19 CNS. The settings on record: 10 µM unless noted.
In test [5] the test system is U251 CNS. The settings on record: 10 µM unless noted.
For test [6], the system named is PC-3 prostate. The settings on record: 10 µM unless noted.
The test system of test [7] is SK-MEL-5 melanoma. The settings on record: 10 µM unless noted.
Test [8] deals with UACC-62 melanoma. The settings on record: 10 µM unless noted.
The test system of test [9] is LOX IMVI melanoma. The settings on record: 10 µM unless noted.
Test [10] concerns SK-MEL-28 melanoma. The settings on record: 10 µM unless noted.
Test [11] concerns SK-MEL-2 melanoma. The settings on record: 10 µM.
The subject of test [12] is EKVX NSCLC. The settings on record: 10 µM unless noted.
Test [13] concerns SN12C renal. The settings on record: 10 µM unless noted.
The subject of test [14] is UO-31 renal. The settings on record: 10 µM unless noted.
The test system of test [15] is TK-10 renal. The settings on record: 10 µM unless noted.
For test [16], the system named is ACHN renal. The settings on record: 10 µM unless noted.
Test [17] deals with CAKI-1 renal. The settings on record: 10 µM unless noted.
In test [18] the test system is A498 renal. The settings on record: 10 µM unless noted.
Test [19] has as its system CCRF-CEM leukemia. The settings on record: 10 µM unless noted.
In test [20] the test system is MOLT-4 leukemia. The settings on record: 10 µM unless noted.

As to `O=C(NO)c1ccc(Cn2c(=O)n(CCc3ccccc3)c(=O)c3ccccc32)cc1`, the growth in test [1] was 28.6%; in test [2], 42.3%; in test [3], 54.3%; in test [4], 45.2%; in [5], 23.8%; in test [6] it was 20.3%. Further, the growth is 34.8% in test [7]; 3.79% (active) in [8]; 12.9% in test [9]; 13.4% in test [10]; 45.7% in [11]; 38.8% in test [12]. The growth is 38.5% in test [13]; 17.3% in test [14]; 43.4% in test [15]; 25.8% in test [16]; 27.2% in [17]; 12.7% in [18]. In addition, the growth in test [19] is 4.6% (active); in test [20], 3.88% (active).

For `COc1ccc(-c2nocc2-c2cc(OC)c(OC)c(OC)c2)cc1`, the growth is 9.74% (active) in test [1]; 0.361% (active) in test [2]; 32.8% in test [3]; 34.9% in [4]; 19.1% in [5]; 29% in test [6]. Besides, the growth is 7.25% (active) in test [7]; 13% in test [8]; 43.5% in [9]; 49.8% in test [10]; 41.5% in [11]; 54.2% in test [12]. Moreover, the growth in test [13] is 50%; in test [14] it was 36.3%; in [15] it was 67.3%; in [16] it was 39.6%; in [17], 31.2%; in [19], 22.7%. Moreover, the growth in [20] is 20.4%.

For the compound `CCc1nc2cc(/C=C/C(=O)NO)ccc2c(=O)n1CCc1ccc(F)cc1`, the growth in test [1] is 24.7%; in [2], 8.3% (active); in test [3] it was 30.6%; in test [4], 23.6%; in [5], -20.8% (active); in test [6], 13.2%. Further, the growth is -37.8% (active) in [7]; -28.8% (active) in test [8]; -73.2% (active) in test [9]; 22.8% in [10]; 49.1% in test [11]; 38.5% in test [12]. The growth was 0.812% (active) in test [13]; -15.5% (active) in [14]; -12.3% (active) in test [15]; -26.5% (active) in test [16]; 0.0916% (active) in test [17]; -26.2% (active) in test [18]. For the same compound, the values for the growth in [19] and in test [20] were 2.06% (active) and -3.04% (active), respectively.

For the compound `CCc1nc2cc(F)c(/C=C/C(=O)NO)cc2c(=O)n1CCc1ccccc1`, the growth in test [1] was 24.4%; in test [2] it was 13.2%; in test [3], 34.8%; in [4], 30.2%; in test [5], 7.95% (active); in test [6], 22.6%. For the same compound, the growth is 4.25% (active) in test [7]; -21.7% (active) in [8]; -33.9% (active) in [9]; 19.4% in [10]; 9.96% (active) in test [11]; 25.7% in [12]. The growth in test [13] was 13.6%; in test [14], -15% (active); in test [15], 1.94% (active); in test [16], 3.69% (active); in test [17], 0.745% (active); in [18], -14.1% (active). For the same compound, the growth in test [19] is 3.07% (active); in [20] it was 3.34% (active).

For the compound `COc1cnc2c(c1)C(=O)c1c-2n(CCCN2CCC(N)CC2)c(=O)c2cc([N+](=O)[O-])ccc12`, the growth in test [1] was 49%; in test [2], 36.5%; in [3], 60.9%; in test [4] it was 39.8%; in test [5], 39.4%; in test [6], 40.7%. For the same compound, the growth in [7] is 72.4%; in test [8] it was 49.8%; in test [9], 21.2%; in test [10], 116%; in test [11], 109%; in test [12], 75.7%. In addition, the growth in test [13] was 21.6%; in [14] it was 63.7%; in test [15], 82.6%; in test [16] it was 19.8%; in test [17], 45.2%; in test [18], 62.6%. Besides, the values for the growth in test [19] and in test [20] were 1.69% (active) and 0.263% (active), respectively.

Take `O=C(NO)c1ccc(Cn2c(=O)n(-c3ccccc3F)c(=O)c3ccccc32)cc1`: the growth in [1] is 20.6%; in [2], 9.88% (active); in test [3], -3.9% (active); in test [4], 6.93% (active); in test [5], -85.3% (active); in [6] it was -33.6% (active). The growth in test [7] is -19.2% (active); in test [8], -46.2% (active); in test [9], -86.4% (active); in test [10], -21.5% (active); in [11], -3.95% (active); in test [12], 6.72% (active). In addition, the growth in [13] is 11.5%; in test [14] it was 27.2%; in [15], 6.07% (active); in test [16], 22%; in test [17], 25%; in [18], -34.7% (active). In addition, the growth in test [19] is 2.07% (active); in [20], -8.31% (active).

On to `CCc1nc2cc(/C=C/C(=O)NO)ccc2c(=O)n1CCc1ccc(OC)cc1`, for which the growth is 25.2% in test [1]; 6.61% (active) in test [2]; 24.1% in test [3]; 35.9% in test [4]; 16.5% in [5]; 22.9% in [6]. In addition, the growth is 0.923% (active) in test [7]; -5.16% (active) in [8]; -21.8% (active) in [9]; 30% in test [10]; 47.4% in test [11]; 40.8% in test [12]. Further, the growth in test [13] was 24.9%; in test [14], 20.6%; in test [15], 2.16% (active); in test [16], 9.54% (active); in [17], 13.4%; in [18] it was -4.17% (active). Further, the growth is 10.2% in test [19] and 5.41% (active) in [20].
